The text below walks through data of the supplement of paper PMC11006884.

The full data set covers some 6,500 targets. This sample favours those with a hit. About 2% of all pairs of compound and target were hits. A number with no mark means an inactive call.

Chain of UniProt P51970 (P51970 whole entry): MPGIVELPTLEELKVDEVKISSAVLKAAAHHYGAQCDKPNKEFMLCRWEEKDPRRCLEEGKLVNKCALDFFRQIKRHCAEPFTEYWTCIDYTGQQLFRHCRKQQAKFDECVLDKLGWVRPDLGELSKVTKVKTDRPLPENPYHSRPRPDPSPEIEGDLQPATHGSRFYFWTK
Chain of UniProt P30153 (P30153 whole entry, looked up): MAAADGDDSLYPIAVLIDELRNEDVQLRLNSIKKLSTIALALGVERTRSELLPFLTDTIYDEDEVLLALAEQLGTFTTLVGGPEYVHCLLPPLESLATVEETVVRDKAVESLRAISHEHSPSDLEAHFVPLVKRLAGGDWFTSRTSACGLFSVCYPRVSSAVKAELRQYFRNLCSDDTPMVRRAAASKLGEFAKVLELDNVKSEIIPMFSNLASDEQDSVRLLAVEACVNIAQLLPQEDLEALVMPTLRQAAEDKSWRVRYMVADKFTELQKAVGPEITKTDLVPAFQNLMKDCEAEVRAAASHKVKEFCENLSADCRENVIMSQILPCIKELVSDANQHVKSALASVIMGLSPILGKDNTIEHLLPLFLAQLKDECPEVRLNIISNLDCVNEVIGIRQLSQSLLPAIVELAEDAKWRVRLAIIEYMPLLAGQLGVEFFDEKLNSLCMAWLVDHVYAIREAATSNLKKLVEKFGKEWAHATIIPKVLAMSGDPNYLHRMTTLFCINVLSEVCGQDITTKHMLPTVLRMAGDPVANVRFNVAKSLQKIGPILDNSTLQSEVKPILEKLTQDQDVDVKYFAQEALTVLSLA
Chain of UniProt P13489 (P13489 whole entry, looked up): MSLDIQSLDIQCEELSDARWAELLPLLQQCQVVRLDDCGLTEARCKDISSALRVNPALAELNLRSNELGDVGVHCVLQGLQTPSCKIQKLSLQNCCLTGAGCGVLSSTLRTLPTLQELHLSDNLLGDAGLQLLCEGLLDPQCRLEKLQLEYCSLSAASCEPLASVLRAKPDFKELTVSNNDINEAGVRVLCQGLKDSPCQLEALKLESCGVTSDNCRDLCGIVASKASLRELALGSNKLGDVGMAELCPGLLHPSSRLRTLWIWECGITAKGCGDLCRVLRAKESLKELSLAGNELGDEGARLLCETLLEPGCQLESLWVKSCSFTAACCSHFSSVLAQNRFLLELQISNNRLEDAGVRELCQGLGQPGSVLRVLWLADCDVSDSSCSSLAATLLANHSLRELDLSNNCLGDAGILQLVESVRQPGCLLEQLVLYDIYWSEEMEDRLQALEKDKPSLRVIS
Chain of UniProt P42166 (P42166 whole entry, looked up): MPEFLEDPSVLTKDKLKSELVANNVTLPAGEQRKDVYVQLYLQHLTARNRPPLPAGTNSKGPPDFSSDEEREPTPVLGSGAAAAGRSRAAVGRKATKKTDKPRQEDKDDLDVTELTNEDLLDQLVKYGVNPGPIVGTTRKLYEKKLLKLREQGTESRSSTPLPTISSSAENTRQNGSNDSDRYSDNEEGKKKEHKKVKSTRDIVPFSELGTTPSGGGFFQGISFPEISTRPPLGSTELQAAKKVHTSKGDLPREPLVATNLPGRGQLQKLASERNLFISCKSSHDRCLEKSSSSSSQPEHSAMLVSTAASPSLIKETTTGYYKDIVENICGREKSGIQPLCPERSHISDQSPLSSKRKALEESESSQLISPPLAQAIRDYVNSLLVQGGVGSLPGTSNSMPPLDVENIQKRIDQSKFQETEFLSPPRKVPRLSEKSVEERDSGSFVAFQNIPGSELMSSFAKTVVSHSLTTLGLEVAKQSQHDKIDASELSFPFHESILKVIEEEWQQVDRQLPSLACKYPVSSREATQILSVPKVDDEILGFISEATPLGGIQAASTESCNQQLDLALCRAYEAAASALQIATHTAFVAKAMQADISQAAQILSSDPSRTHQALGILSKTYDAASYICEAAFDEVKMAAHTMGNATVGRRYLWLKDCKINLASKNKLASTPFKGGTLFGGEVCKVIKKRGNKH
Chain of UniProt P06733 (P06733 whole entry, looked up): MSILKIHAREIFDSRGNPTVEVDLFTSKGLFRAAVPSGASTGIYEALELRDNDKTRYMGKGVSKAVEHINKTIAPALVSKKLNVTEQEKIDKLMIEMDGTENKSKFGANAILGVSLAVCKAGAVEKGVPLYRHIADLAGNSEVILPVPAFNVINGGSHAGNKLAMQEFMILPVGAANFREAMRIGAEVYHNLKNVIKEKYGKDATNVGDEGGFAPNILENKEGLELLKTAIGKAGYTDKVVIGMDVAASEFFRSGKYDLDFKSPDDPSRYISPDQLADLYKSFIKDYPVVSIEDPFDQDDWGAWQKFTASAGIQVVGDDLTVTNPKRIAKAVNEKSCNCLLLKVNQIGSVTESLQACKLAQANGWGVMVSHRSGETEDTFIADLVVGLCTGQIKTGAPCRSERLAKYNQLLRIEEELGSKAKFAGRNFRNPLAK
Chain of UniProt P11310 (P11310 whole entry, looked up): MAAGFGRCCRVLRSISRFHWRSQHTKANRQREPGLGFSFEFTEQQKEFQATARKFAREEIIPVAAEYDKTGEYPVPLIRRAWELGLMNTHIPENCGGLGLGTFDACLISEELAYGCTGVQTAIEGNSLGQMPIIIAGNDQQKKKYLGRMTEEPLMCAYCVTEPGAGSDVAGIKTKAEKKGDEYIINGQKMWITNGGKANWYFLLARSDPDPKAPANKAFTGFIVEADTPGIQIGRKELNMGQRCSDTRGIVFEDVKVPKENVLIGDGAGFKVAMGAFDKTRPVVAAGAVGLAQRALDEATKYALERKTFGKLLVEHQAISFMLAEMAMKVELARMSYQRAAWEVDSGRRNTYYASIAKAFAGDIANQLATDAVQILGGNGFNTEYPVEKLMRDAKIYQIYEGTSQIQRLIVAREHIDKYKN
Chain of UniProt P27707 (P27707 whole entry, looked up): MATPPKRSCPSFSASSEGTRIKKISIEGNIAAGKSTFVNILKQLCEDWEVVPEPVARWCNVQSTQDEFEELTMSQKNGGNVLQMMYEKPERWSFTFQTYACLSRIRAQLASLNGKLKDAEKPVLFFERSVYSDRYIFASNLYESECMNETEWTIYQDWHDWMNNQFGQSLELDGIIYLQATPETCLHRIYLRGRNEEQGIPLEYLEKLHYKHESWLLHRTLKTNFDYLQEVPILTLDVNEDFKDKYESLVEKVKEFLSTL
Chain of UniProt P04075 (P04075 whole entry, looked up): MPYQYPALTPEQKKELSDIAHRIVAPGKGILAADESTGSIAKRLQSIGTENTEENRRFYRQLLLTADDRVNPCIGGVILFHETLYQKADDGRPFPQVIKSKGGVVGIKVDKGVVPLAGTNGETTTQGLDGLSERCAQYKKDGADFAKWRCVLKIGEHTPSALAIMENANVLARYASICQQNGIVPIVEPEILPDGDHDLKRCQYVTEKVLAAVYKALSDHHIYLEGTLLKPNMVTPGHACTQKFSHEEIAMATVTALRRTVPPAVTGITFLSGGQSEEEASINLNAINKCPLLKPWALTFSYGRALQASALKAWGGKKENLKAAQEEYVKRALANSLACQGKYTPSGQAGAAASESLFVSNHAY
Chain of UniProt P50395 (P50395 whole entry): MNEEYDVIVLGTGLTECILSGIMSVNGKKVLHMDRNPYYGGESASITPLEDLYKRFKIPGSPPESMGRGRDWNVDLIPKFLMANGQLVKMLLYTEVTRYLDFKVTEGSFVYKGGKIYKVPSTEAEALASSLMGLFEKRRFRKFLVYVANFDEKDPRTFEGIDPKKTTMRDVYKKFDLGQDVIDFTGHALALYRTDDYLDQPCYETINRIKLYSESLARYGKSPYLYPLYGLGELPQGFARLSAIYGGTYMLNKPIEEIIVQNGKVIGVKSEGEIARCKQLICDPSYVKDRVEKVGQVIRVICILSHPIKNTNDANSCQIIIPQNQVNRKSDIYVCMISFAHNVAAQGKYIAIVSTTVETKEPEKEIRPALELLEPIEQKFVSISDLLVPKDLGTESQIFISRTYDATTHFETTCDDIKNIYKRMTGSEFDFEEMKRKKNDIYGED
Chain of UniProt P40227 (P40227 whole entry, looked up): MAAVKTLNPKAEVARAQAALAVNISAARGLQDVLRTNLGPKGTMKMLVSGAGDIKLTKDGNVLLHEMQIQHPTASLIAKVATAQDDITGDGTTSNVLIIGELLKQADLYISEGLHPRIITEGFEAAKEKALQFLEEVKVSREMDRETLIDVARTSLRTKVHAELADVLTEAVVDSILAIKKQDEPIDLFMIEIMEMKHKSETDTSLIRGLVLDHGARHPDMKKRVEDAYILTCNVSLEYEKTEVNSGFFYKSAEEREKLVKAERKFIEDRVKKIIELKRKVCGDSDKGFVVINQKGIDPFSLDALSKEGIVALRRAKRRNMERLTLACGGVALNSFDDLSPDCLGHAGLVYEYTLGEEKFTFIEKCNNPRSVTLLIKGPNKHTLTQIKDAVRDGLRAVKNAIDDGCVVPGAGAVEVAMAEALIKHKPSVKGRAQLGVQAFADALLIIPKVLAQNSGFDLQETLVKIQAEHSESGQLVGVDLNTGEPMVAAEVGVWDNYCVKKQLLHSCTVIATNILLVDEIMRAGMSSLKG
Chain of UniProt P52597 (P52597 whole entry, looked up): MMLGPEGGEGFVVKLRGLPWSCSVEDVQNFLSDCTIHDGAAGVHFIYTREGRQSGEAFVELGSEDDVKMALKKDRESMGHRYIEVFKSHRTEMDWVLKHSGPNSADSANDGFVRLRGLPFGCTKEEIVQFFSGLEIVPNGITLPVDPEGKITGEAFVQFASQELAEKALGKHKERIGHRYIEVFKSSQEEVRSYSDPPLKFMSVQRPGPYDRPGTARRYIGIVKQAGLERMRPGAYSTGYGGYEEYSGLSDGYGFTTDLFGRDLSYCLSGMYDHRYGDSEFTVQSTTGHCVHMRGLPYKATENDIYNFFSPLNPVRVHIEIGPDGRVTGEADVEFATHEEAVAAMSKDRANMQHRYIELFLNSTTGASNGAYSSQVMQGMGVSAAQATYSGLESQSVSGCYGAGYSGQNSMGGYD

Compound in the assay: COC(=O)C#Cc1ccccc1 [methyl 3-phenylpropiolate]
Nature of the assay: log2 ratio of iodoacetamide-alkyne labeling of the cysteine site, DMSO over compound (competition); higher = stronger covalent engagement of the cysteine by the compound, active = 1 or more. As to conditions: 500 µM; treatment time 1 h; system: HEK293T cell lysate. A digest of the protocol:
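HEK293T lysate at 2 mg/mL was treated with vehicle or electrophile (500 µM) for 1 h at ambient temperature, then labelled with iodoacetamide alkyne (1 h), clicked to sCIP-TMT reagents, pooled, digested with trypsin overnight at 37 °C, enriched on streptavidin and eluted with acid. Peptides were analysed by Orbitrap Eclipse LC-MS/MS with FAIMS and quantified in FragPipe, using duplicate channels and three replicates, with cysteines quantified in only one replicate excluded. The log2 competition ratio for each cysteine is the mean control-channel reporter intensity divided by the mean compound-channel reporter intensity.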
As for CCT6A C282 (UniProt P40227), the “log2 ratio of iodoacetamide-alkyne labeling” value (“log2 ratio” for short) was 0.13. For EEF2 C812 (UniProt P13639) the value was 0.148; for UniProt P0CG30_C105, -0.204.

On to HSP90AA1 C420 (UniProt P07900), for which the “log2 ratio” value was -0.4. For ACADM C156 (UniProt P11310) the value was 0.666; for UniProt P0DN79_C15, 2.27 (active); for UniProt P49753_C401, 0.0763. The figure for UniProt P17812_C218 is -0.193; for RANBP2 C581 (UniProt P49792) it is 0.41. The figure for CARS C27 (UniProt P49589) is 0.454; for UniProt P25705_C244 it is 0.205.

As to GSR C102 (UniProt P00390), the “log2 ratio” value was 0.154.

Turning to TMPO C341 (UniProt P42166), the “log2 ratio” value was 1.77 (active). For PAICS C81 (UniProt P22234) the value was 0.248; for RPL3 C253 (UniProt P39023), 0.582. Take UniProt P26639_C107: the “log2 ratio” value is 0.12. For PPP2R1A C154 (UniProt P30153) the value was 0.637; for PABPC1 C128 (UniProt P11940), -0.0389; for ST13 C209 (UniProt P50502), 0.272. The figure for CCT8 C244 (UniProt P50990) is 0.242. For NDUFA8 C110 (UniProt P51970) the value was 1.12 (active). In the case of LTA4H C8 (UniProt P09960), the “log2 ratio” value is 0.273.

Consider FLNA C478 (UniProt P21333), for which the “log2 ratio” value was 0.00171. The figure for ENO1 C389 (UniProt P06733) is 0.125. For RPL4 C208 (UniProt P36578) the value was 0.273; for GDI2 C202 (UniProt P50395), -0.0158. For the target MAP1B C2065 (UniProt P46821), the “log2 ratio” value is 0.623.

ALDOA C202 (UniProt P04075): the “log2 ratio” value was -0.0261. For PARP1 C128 (UniProt P09874) the value was 0.229; for COIL C126 (UniProt P38432), 0.729.

Take HNRNPF C290 (UniProt P52597): the “log2 ratio” value is 0.0362. The figure for MCM3 C319 (UniProt P25205) is -0.032; for MAP1B C1814 (UniProt P46821) it is 0.438; for DCK C9 (UniProt P27707) it is 1.15 (active). For MAP1B C2088 (UniProt P46821) the value was 0.329.

For CASP3 C184 (UniProt P42574), the “log2 ratio” value was 0.259. As for RNH1 C75 (UniProt P13489), the “log2 ratio” value is 0.145.
